The structures appear in SMILES notation. Values joined by “and” are separate entries in the source; they are usually repeats but may differ in a detail not shown here. Equal values may be shown once. About 83,000 compounds went through this panel and 20% of them were active in at least one assay; those are over-represented in the sample as a whole.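 Treatment: one concentration, 48 hours, 96-well format. Scoring: percent growth, with anything below 10 considered active.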 Active and inactive are the calls of the source.

Common to all, as to test: NCI-60 one-dose screen, 48 h (100 = growth as untreated, 0 = no growth, -100 = all killed)
What all share (conditions): 10 µM unless noted

In test [1] the test system is SR leukemia.
Test [2] has as its system RPMI-8226 leukemia.
Test [3] concerns OVCAR-8 ovarian.
For test [4], the system named is OVCAR-4 ovarian.
Test [5] relates to SK-OV-3 ovarian.
For test [6], the system named is IGROV1 ovarian.
Test [7] concerns OVCAR-3 ovarian.
The test system of test [8] is HS 578T breast.
In test [9] the test system is NCI/ADR-RES ovarian.
In test [10] the test system is OVCAR-5 ovarian.

For `COc1cc2cc(NCc3ccncc3)nc(C)c2cc1OC`, the growth was 70.9% (inactive) in test [1]; 106% (inactive) in test [2]; 91.5% (inactive) in test [3]; 94.4% (inactive) in test [4]; 77.6% (inactive) in test [5]; 113% (inactive) in test [6]. The growth was 107% (inactive) in test [7], 83.5% (inactive) in test [8] and 97.2% (inactive) in [9].

For `O=C(N/N=C/c1ccc(O)cc1O)c1cccc(Nc2ccnc(C(F)(F)F)c2)c1`, the growth in test [1] was 21.7% (inactive); in [2] it was 30.8% (inactive); in [3], 22.7% (inactive); in test [10], 47.8% (inactive); in test [4] it was 39.9% (inactive); in test [5] it was 25.1% (inactive). Further, the growth is 34.2% (inactive) in test [6], 44.8% (inactive) in test [8] and 49.6% (inactive) in [9].

As for `CCCNNC(=O)/C=C/c1ccc(CNCCc2c(C)[nH]c3ccccc23)cc1`, the growth in [1] is 20.1% [2.5 µM] (inactive); in test [2], 16.3% [2.5 µM] (inactive); in test [3] it was 10.8% [2.5 µM] (inactive); in test [4], 41.6% [2.5 µM] (inactive); in test [5], 0.0389% [2.5 µM] (active); in test [6], 9.05% [2.5 µM] (active). In addition, the values for the growth in test [7], in test [8] and in test [9] were 19.8% [2.5 µM] (inactive), 35.3% [2.5 µM] (inactive) and 50% [2.5 µM] (inactive), respectively.

`O=C(Oc1ccc(CO[N+](=O)[O-])cc1)c1ccccc1`: the growth was -45.7% (active) in [1]; -53.1% (active) in test [2]; -83.7% (active) in test [3]; -77.1% (active) in test [4]; -90.4% (active) in [5]; -80.2% (active) in test [6]. The figures for the growth in [7], in test [8] and in test [9] were -97% (active), -25.1% (active) and -82% (active), respectively.

Turning to `O=C1N=c2ccccc2=C1c1sc(=S)n(C2CC(=O)N(c3ccc(Cl)cc3)C2=O)c1O` (stereo not drawn), the growth in test [1] is 36.5% (inactive); in test [2], 103% (inactive); in test [3], 98.6% (inactive); in test [4], 103% (inactive); in test [5], 103% (inactive); in [6] it was 101% (inactive). The growth in test [7] was 109% (inactive); in [8], 98.1% (inactive); in test [9], 102% (inactive).

For `CCOc1ccc(N2C(N)=NC(N)=NC2(C)C)cc1`, the growth in test [1] is 5.52% (active) and 92.7% (inactive); in [2], -4.32% (active) and 90% (inactive); in test [3] it was 25.8% (inactive) and 91.2% (inactive); in [4] it was 42.4% (inactive) and 108% (inactive); in [5] it was 15.7% (inactive) and 80.1% (inactive); in test [6] it was 45.7% (inactive) and 80.8% (inactive). The growth in test [7] was -35.8% (active) and 107% (inactive); in [8], 35.9% (inactive) and 96% (inactive); in test [9] it was 9.74% (active) and 101% (inactive).

As to `Cc1c(C(=O)OCCCCOC(=O)c2c(C)n(C)c3scc[n+]23)[n+]2ccsc2n1C`, the growth is 117% (inactive) in test [1]; 96.1% (inactive) in [2]; 96.2% (inactive) in [3]; 103% (inactive) in [4]; 103% (inactive) in test [5]; 110% (inactive) in test [6]. The growth in test [7] is 95.3% (inactive); in [8], 179% (inactive); in [9], 110% (inactive).

Consider `CN1CCN(Cc2ccc(NC(=O)c3nc4ccc5[nH]ncc5c4c4c3CCCC4)cc2C(F)(F)F)CC1`, for which the growth in [1] was -49.8% (active); in test [2], -36.2% (active); in test [3] it was -73.8% (active); in test [4] it was -39.7% (active); in [5], 37% (inactive); in test [6], -65.5% (active). The growth in [7] is -80.3% (active); in test [8], -35.4% (active); in test [9], -35.3% (active).

For the compound `O=C(NNc1ccccc1)c1ncc[nH]1`, the growth in test [1] was 104% (inactive); in test [2] it was 53.5% (inactive); in [3], 80.9% (inactive); in test [10], 65.3% (inactive); in test [4], 48.4% (inactive); in [5], 81.2% (inactive). The results for the growth in [6], in test [8] and in [9] were 71.1% (inactive), 89.2% (inactive) and 78.6% (inactive), respectively.

Regarding `CCN(CC)CCOc1ccc(/C(=C(\Cl)c2ccccc2)c2ccccc2)cc1`, the growth is 17.4% (inactive) and 85.1% (inactive) in [1]; -21.2% (active) and 88.8% (inactive) in test [2]; 67.2% (inactive) and 104% (inactive) in test [3]; 55.5% (inactive) and 47.4% (inactive) in test [4]; 45.5% (inactive) and 80.8% (inactive) in test [5]; 53.6% (inactive) in test [6]. For the same compound, the growth in test [7] was 76.9% (inactive) and 118% (inactive); in [8], 55% (inactive); in test [9] it was 59.3% (inactive) and 92.9% (inactive).

Turning to `CCN(C(=O)N1CCN(c2cc3c(cc2F)c(=O)c(C(=O)O)cn3C2CC2)CC1)c1nc(-c2ccccc2)cs1`, the growth in [1] was 10% (inactive); in [2], 12.5% (inactive); in test [3], 30.2% (inactive); in test [4], 55.5% (inactive); in test [5] it was 63.8% (inactive); in test [6], 12.5% (inactive). In addition, the figures for the growth in test [7], in test [8] and in test [9] were 15.9% (inactive), 18.2% (inactive) and 22.4% (inactive), respectively.

Take `COc1ccc(/C=C/C(=O)c2cc3c(N)c(C(=O)Nc4ccccc4Cl)sc3nc2C)cc1`: the growth in [1] was 53.1% (inactive); in [2] it was 53% (inactive); in test [3], 40.3% (inactive); in test [10], 79% (inactive); in test [4] it was -13% (active); in test [5], 58.5% (inactive). Also, the growth in test [6] is 26.9% (inactive); in test [8], 10.3% (inactive); in test [9], 42.9% (inactive).

Values taken from PubChem BioAssay (NCI).
